ADAM17 inh = ADAM17 inhibitors, primary screen, biochemical, QFRET; inhibition, % at 6.95 µM; recombinant ADAM17, EDANS/DABCYL FRET peptide cleavage; actives 0.83% (n = 370,000); Disintegrin and metalloproteinase domain-containing protein 17 (Homo sapiens), P78536;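 active means inhibition above the mean of compounds lying between control limits plus 3 SD, set per campaign, cut at about 8.5% in these data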
PLCb3 inh = human PLC-beta3 inhibitors, primary screen, biochemical, fluorescence; AID 720704, 2013; Purified PLC-beta3, fluorogenic substrate; actives 0.18% (n = 370,000); 1-phosphatidylinositol 4,5-bisphosphate phosphodiesterase beta-3 (Homo sapiens), Q01970; inhibition, % at 12.2 µM; in the data active means inhibition above about 11%
PLCg1 inh = PLC-gamma1 enzyme inhibitors, primary screen, biochemical, fluorescence, purified enzyme. fluorogenic substrate. inhibition, % at 12.2 µM. 1-phosphatidylinositol 4,5-bisphosphate phosphodiesterase gamma-1 (Homo sapiens), P19174. actives 0.84% (n = 370,000); in the data active means inhibition above about 9.5%
ADAM10 inh = human ADAM10 inhibitors, primary screen, biochemical, QFRET, HTS; actives 0.62% (n = 370,000); inhibition, % at 7 µM; recombinant ADAM10, EDANS/DABCYL FRET peptide cleavage, 3 h;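 active means inhibition above a per-campaign cutoff equal to the mean of compounds falling between control-based bounds plus 3 SD, cut at about 20% in these data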
Target sequence (O14672 214-748 limits assumed): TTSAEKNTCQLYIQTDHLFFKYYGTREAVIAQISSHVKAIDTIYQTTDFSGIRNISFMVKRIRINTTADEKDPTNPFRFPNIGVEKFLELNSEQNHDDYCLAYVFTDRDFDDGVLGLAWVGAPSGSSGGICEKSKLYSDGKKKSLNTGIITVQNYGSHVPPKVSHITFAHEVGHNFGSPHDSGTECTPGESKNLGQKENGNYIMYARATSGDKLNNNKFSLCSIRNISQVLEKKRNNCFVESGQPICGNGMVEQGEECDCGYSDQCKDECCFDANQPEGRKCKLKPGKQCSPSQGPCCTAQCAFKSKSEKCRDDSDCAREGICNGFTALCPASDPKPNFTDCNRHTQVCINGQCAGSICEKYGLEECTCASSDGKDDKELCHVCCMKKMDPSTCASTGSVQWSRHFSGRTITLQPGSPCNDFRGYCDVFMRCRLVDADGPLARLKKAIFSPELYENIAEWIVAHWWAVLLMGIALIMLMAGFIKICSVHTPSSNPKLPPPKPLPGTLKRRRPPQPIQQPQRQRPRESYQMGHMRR
proKLK7 act = proKLK7 zymogen activators, primary screen, biochemical, fluorescence intensity | Kallikrein-7 (Homo sapiens), P49862 | purified proKLK7, EDANS-DABCYL substrate fluorescence; 100% is mature enzyme control, 0% vehicle | activation, % at 7 µM | actives 0.9% (n = 370,000);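 active means activation above the mean of all tested compounds plus 3 SD, computed per campaign excluding outliers beyond control limits, cut at about 13% in these data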
proKLK7 act conf = proKLK7 zymogen activators, confirmation, biochemical, fluorescence intensity, triplicate; shares compounds with proKLK7 act; purified proKLK7, EDANS-DABCYL substrate fluorescence; scaled: vehicle 0, mature enzyme 100; activation, % at 7 µM; actives 68% (n = 3,200); AID 686949, 2013;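 active means activation, as change over the incubation, above the mean of all tested compounds plus 3 SD, cut at about 13% in these data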
EDANS-DABCYL int = EDANS-DABCYL substrate optical interference, artefact control for kallikrein-7 zymogen activator project, biochemical, fluorescence intensity, high throughput | actives 80% (n = 3,200) | shares compounds with proKLK7 act | no enzyme, 4 h; solvent 0%, active enzyme control 100% | activation, % at 7 µM | AID 686952, 2013;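 active means activation above the all-compound mean plus 3 SD, ignoring values outside control-based bounds, cut at about 4.8% in these data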;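 further: value is the 4 h activation minus the activation read at time zero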
A number is an active result. A selection: hits, their analogues and other compounds. The true share with any hit is near 2.9%.

Results for COc1cc2c(cc1OC)C(C1C(=O)CCCC1=O)N(C(=O)CCl)CC2 (stereo not drawn) ?
ADAM17 inh: inactive; PLCb3 inh: inactive; PLCg1 inh: inactive; ADAM10 inh: inactive; proKLK7 act: 191; proKLK7 act conf: inactive; EDANS-DABCYL int: 9.2

What do the screens show for `Nc1nc2nccc(-c3ccc(Cl)cc3)n2n1`?
ADAM17 inh: inactive; PLCb3 inh: inactive; PLCg1 inh: inactive; ADAM10 inh: inactive; proKLK7 act: 57; proKLK7 act conf: 70; EDANS-DABCYL int: 85

What do the screens show for `CCCCCCCCN1C(=O)[C@@H](CC(=O)N2CCC(c3ccccc3)CC2)C[C@@]2(C(=O)OC)C1=C[C@H](C1CCCC1)O[C@@H]2C`?
ADAM17 inh: inactive; PLCb3 inh: inactive; PLCg1 inh: inactive; ADAM10 inh: inactive; proKLK7 act: inactive

How did CCOC(=O)NN1C(=O)c2ccccc2NC1c1ccc(OC)c(OC)c1 (stereo not drawn) do in these assays?
ADAM17 inh: inactive; PLCb3 inh: inactive; PLCg1 inh: inactive; ADAM10 inh: inactive; proKLK7 act: 20; proKLK7 act conf: 25; EDANS-DABCYL int: 26

Results for O=C(CSc1ncccn1)NC(=O)NC1CCCC1 ?
ADAM17 inh: inactive; PLCb3 inh: inactive; PLCg1 inh: inactive; ADAM10 inh: inactive; proKLK7 act: inactive

What do the screens show for `COc1ccc(-c2cc(C(=O)Nc3ccc(S(N)(=O)=O)cc3)c3ccccc3n2)cc1OC`?
ADAM17 inh: inactive; PLCb3 inh: inactive; PLCg1 inh: inactive; ADAM10 inh: inactive; proKLK7 act: 131.0; proKLK7 act conf: 77.1; EDANS-DABCYL int: 94.7

Results for COC(=O)C1=NN(c2cccc3ccccc23)C2C(=O)N(c3ccccc3OC)C(=O)C12 (stereo not drawn) ?
ADAM17 inh: inactive; PLCb3 inh: inactive; PLCg1 inh: inactive; ADAM10 inh: inactive; proKLK7 act: inactive

How did CC[C@]12c3[nH]c4cc(-c5ccco5)ccc4c3CCN1C(=O)[C@@H](CC(=O)NCCCOC)C[C@@H]2C(=O)N1CCN(C(=O)c2ccco2)CC1 do in these assays?
ADAM17 inh: inactive; PLCb3 inh: inactive; PLCg1 inh: inactive; ADAM10 inh: inactive; proKLK7 act: 137; proKLK7 act conf: 103; EDANS-DABCYL int: 124

What do the screens show for `Cc1ccc(-c2c(C(=O)N/N=C/c3ccc4c(c3)OCO4)nnn2-c2nonc2N)cc1`?
ADAM17 inh: inactive; PLCb3 inh: inactive; PLCg1 inh: inactive; ADAM10 inh: inactive; proKLK7 act: 195; proKLK7 act conf: 71; EDANS-DABCYL int: 75

Results for COc1cccc(Oc2c(C)oc3c(CN4CCOCC4)c(O)ccc3c2=O)c1 ?
ADAM17 inh: inactive; PLCb3 inh: inactive; PLCg1 inh: inactive; ADAM10 inh: inactive; proKLK7 act: 31.4; proKLK7 act conf: inactive; EDANS-DABCYL int: 22.7

What do the screens show for `CCCC1CCC2(CC1)CCC2OC(=S)Nc1ccccc1Cl` (stereo not drawn)?
ADAM17 inh: inactive; PLCb3 inh: inactive; PLCg1 inh: inactive; ADAM10 inh: inactive

How did Cc1cccc(C)c1NC(=O)C1(C)CSCC(=O)N1CCCn1ccnc1 (stereo not drawn) do in these assays?
ADAM17 inh: inactive; PLCb3 inh: inactive; PLCg1 inh: inactive; ADAM10 inh: inactive; proKLK7 act: inactive

Results for CCN(CC)C(=O)[C@H]1C[C@H](CC(=O)NCC23CC4CC(CC(C4)C2)C3)C(=O)N2CCc3c([nH]c4cc(-c5ccco5)ccc34)[C@]12C ?
ADAM17 inh: inactive; PLCb3 inh: inactive; PLCg1 inh: inactive; ADAM10 inh: inactive; proKLK7 act: inactive

Results for COC(=O)C1=NN(c2ccc(OC)cc2)C2C(=O)N(c3ccccc3OC)C(=O)C12 (stereo not drawn) ?
ADAM17 inh: inactive; PLCb3 inh: inactive; PLCg1 inh: inactive; ADAM10 inh: inactive; proKLK7 act: inactive

Results for COc1ccc(-c2cc(-c3ccccc3)nc(=O)[nH]2)cc1 ?
ADAM17 inh: inactive; PLCb3 inh: inactive; PLCg1 inh: inactive; ADAM10 inh: inactive; proKLK7 act: 62; proKLK7 act conf: 31; EDANS-DABCYL int: 46

What do the screens show for `c1ccc(Cc2c(C3CCCCC3)nc3c4ccccc4ccn23)cc1`?
ADAM17 inh: inactive; PLCb3 inh: inactive; PLCg1 inh: inactive; ADAM10 inh: inactive; proKLK7 act: inactive

How did O=C(C(=O)N1CCN(S(=O)(=O)c2ccc(OC(F)(F)F)cc2)CC1)c1cccc(C(F)(F)F)c1 do in these assays?
ADAM17 inh: inactive; PLCb3 inh: inactive; PLCg1 inh: inactive; ADAM10 inh: inactive; proKLK7 act: inactive

What do the screens show for `Cc1cc(Nc2cccc(Cl)c2)nc(-c2ccccc2O)n1`?
ADAM17 inh: inactive; PLCb3 inh: inactive; PLCg1 inh: inactive; ADAM10 inh: inactive; proKLK7 act: 265; proKLK7 act conf: 77; EDANS-DABCYL int: 105

How did COc1ccc(C(=O)CC2(O)C(=O)N(CN3CCOCC3)c3ccc(Br)cc32)cc1 (stereo not drawn) do in these assays?
ADAM17 inh: inactive; PLCb3 inh: inactive; PLCg1 inh: inactive; ADAM10 inh: inactive; proKLK7 act: inactive

What do the screens show for `O=C(c1ccc2c(c1)OCCO2)N1CCN(Cc2c(F)cccc2Cl)CC1`?
ADAM17 inh: inactive; PLCb3 inh: inactive; PLCg1 inh: inactive; ADAM10 inh: inactive; proKLK7 act: inactive

What do the screens show for `O=C(Nc1nc2nccc(-c3ccccc3)n2n1)C(Cl)(Cl)Cl`?
ADAM17 inh: inactive; PLCb3 inh: inactive; PLCg1 inh: inactive; ADAM10 inh: inactive; proKLK7 act: 39; proKLK7 act conf: 47; EDANS-DABCYL int: 46

Results for O=C(c1cc(Br)cc(Br)c1)N1CCC(Oc2cccnc2)CC1 ?
ADAM17 inh: inactive; PLCb3 inh: inactive; PLCg1 inh: inactive; ADAM10 inh: inactive; proKLK7 act: inactive

How did CC[C@]12c3[nH]c4cc(-c5ccco5)ccc4c3CCN1C(=O)[C@@H](CC(=O)NCCCn1ccnc1)C[C@@H]2C(=O)N1CCN(C(=O)c2ccco2)CC1 do in these assays?
ADAM17 inh: inactive; PLCb3 inh: inactive; PLCg1 inh: inactive; ADAM10 inh: inactive; proKLK7 act: 97; proKLK7 act conf: 131; EDANS-DABCYL int: 130

Results for CN1CCN(C(=O)c2cnn(-c3ccccc3)c2NC(=O)c2ccc(Br)cc2)CC1 ?
ADAM17 inh: inactive; PLCb3 inh: inactive; PLCg1 inh: inactive; ADAM10 inh: inactive; proKLK7 act: inactive

Compound activity deposited in PubChem BioAssay by The Scripps Research Institute Molecular Screening Center.
